SF1 inhibitor = inhibitors of human nuclear receptor SF-1; Q13285; inhibition, % at 10 µM; actives 0.55% (n = 65,000); AID 525; CHO-K1 Gal4-SF-1 LBD luciferase reporter;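 active = inhibition above the mean inhibition of all tested compounds plus 3 SD, cut at about 48% in these data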;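 note: 0% = SF-1 transfected cells with DMSO and 100% = mock-transfected cells lacking SF-1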
Target sequence (Q13285 whole entry, looked up, the tested form may be a part): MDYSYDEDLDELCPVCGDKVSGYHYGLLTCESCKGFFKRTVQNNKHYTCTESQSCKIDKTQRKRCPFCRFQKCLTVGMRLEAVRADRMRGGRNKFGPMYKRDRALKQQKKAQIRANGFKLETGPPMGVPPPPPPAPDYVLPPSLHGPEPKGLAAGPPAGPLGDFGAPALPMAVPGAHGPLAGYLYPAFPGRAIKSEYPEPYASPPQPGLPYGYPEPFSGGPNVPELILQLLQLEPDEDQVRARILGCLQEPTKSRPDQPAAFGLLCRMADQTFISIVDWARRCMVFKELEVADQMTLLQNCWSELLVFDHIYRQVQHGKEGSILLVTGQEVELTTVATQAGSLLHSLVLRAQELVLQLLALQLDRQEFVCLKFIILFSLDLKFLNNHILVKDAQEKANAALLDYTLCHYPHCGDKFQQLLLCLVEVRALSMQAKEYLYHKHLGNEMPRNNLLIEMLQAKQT
* hit, by the source's call. Shown is part of a subset that was picked to be rich in hits.

SMILES	SF1 inhibitor
Cc1onc(-c2ccccc2Cl)c1-c1nc(-c2ccccn2)no1	-6.9
CCOC(=O)c1c(N)sc2c1CCS(=O)(=O)C2	5.2
COc1ccc(-c2cc3nc4n(c(=O)c3s2)CCOC4)cc1	56.3*
COC(=O)C1=C(N)N(c2ccc(F)cc2)C2=C(C(=O)CCC2)C1c1ccc2c(c1)OCO2 (stereo not drawn)	13.1
COC(=O)c1ccc(CSc2nc3c(cnn3-c3ccccc3)c(=O)[nH]2)o1	-0.2
COc1ccc(-c2cc(C(F)(F)F)nc(N3CCN(c4ccccc4)CC3)n2)cc1OC	-12.0
Cn1c(=O)c2c(ncn2CCCNC2=CC(C)(C)CC(=O)C2)n(C)c1=O	8.4
CCOCC(=O)Nc1ccc(S(=O)(=O)NCCc2ccccc2)cc1	1.0
CCN(CC)c1ccc(-c2nn3c(-c4ccccc4OC)nnc3s2)cc1	66.8*
Cn1cc(/C=N/n2cnc3scc(-c4ccc(Cl)cc4)c3c2=O)c2ccccc21	80.8*
CCOC(=O)N1CCC(NC(=O)c2cccnc2SC)CC1	-1.5
C=C(C)CSC1=C(C#N)C(c2ccccc2)CC(=O)N1 (stereo not drawn)	10.0
O=S(=O)(c1ccccc1)N(C1=NCCS1)S(=O)(=O)c1ccccc1	-5.6
CCCSc1nnc(Cn2c(=O)sc3ccccc32)n1-c1ccccc1	-4.2
Cn1c(-c2ccc(F)cc2)cnc1SCC(=O)Nc1ccccc1N1CCOCC1	-69.6
CC(C)OC(=O)Cn1c(=O)oc2ccccc21	-6.7
CCOc1ccc2[nH]c(=O)c(CN(CCO)C(=O)c3ccc(F)cc3)cc2c1	-10.5
Cc1cccc(-n2ncc3c(N4CCC(C)CC4)ncnc32)c1	-70.1
CCN(CC)c1ccc(NC(=O)C2CC3CCC2C3)cc1 (stereo not drawn)	-49.4
CC1(C)CC(=O)C2=C(C1)Nc1ccccc1N=C2	-57.7
CC(=O)Nc1ccc(-c2nc3c(C)cccc3[nH]2)cc1	-99.2
O=C(Cn1cnc2ccccc21)NCCCN1CCOCC1	-24.0
CN(Cc1ccccc1)C(=O)CCNS(=O)(=O)c1ccc2c(c1)oc(=O)n2C	6.9
CCC1CCCCN1CCCNC(=O)CNC(=O)Cn1ccc2ccccc2c1=O (stereo not drawn)	4.7
CCCC(=O)Nc1cccc(C(=O)Nc2nccs2)c1	-21.5
SMILES	SF1 inhibitor
CN1CC(=O)N(C)c2ncn(Cc3ccccc3)c2C1=O	21.3
CN(Cc1nc(-c2ccccn2)no1)S(=O)(=O)c1ccc(Cl)cc1	-4.1
Cc1occc1C(=O)N1CCN(c2ccc(Cl)c(Cl)c2)CC1	55.8*
CCc1nn2cc(-c3ccccc3)nc2s1	69.0*
O=C(Nc1ccc(S(=O)(=O)N2CCOCC2)cc1)c1cccs1	-1.4
CCN1CCN(c2ncnc3c2cnn3-c2ccccc2)CC1	-56.5
Cc1cccc(OCC(O)CN2CCN(C3CCCCC3)CC2)c1 (stereo not drawn)	-36.2
COc1ccc(-c2nnc(NC(=O)c3ccc(S(=O)(=O)N4COCC4(C)C)cc3)o2)cc1	50.2*
Cc1cccn2c(=O)c3cc(C#N)c(=NC(=O)c4ccc5c(c4)OCO5)n(CC(C)C)c3nc12	0.0
Cc1cc(C(=O)CSc2nc3ccccc3[nH]2)c(C)n1C	-61.0
C=CCOc1ccc2c(c1)c(S(=O)(=O)c1ccc(C)cc1)cn2COC	22.3
N#C/C(=C\c1ccc(O)c(O)c1)C(=O)NCCCc1ccccc1	69.1*
COc1cc(-c2nnc3sc(-c4cccnc4)nn23)cc(OC)c1OC	17.8
O=C(Nc1nnc(C2CCCCC2)s1)c1ccco1	-70.3
O=C(CCC1CCCC1)N1CCN(C(=O)COc2ccccc2)CC1	-2.8
Cc1nc2sc(C(c3ccco3)N3CCC(Cc4ccccc4)CC3)c(O)n2n1 (stereo not drawn)	-11.6
O=C(c1cccs1)c1cn(CC(=O)N2CCc3ccccc3C2)c2ccccc12	4.1
O=C(NCCCn1ccnc1)C1c2ccccc2Oc2ccccc21	4.9
c1ccn2c(Cc3nnc4ccccn34)nnc2c1	-11.3
c1ccc(-c2nc(NCC3CCCO3)c3ccccc3n2)nc1 (stereo not drawn)	1.0
Cc1occc1C(=O)n1nnc2ccccc21	4.6
c1ccc(-c2noc(-c3ccc4ccccc4c3)n2)cc1	50.4*
O=S(=O)(NCc1csc(-c2ccccc2)n1)c1ccc(Cl)s1	11.7
Cn1c(SCC(=O)Nc2cc(=O)n(C)c(=O)n2C)nnc1-c1cccs1	-6.1
COc1ccc(-c2nc(-c3ccncc3)no2)cc1OC	-73.8
SMILES	SF1 inhibitor
CCCC(=O)N1CCN(c2ccc(NC(=O)c3cc4ccccc4o3)cc2Cl)CC1	48.2*
Cc1c(N=C2SCC(=O)N2c2c(C)n(C)n(-c3ccccc3)c2=O)c(=O)n(-c2ccccc2)n1C	-21.2
COc1ccc2c(c1)sc1nc(-c3ccccc3)cn12	89.3*
O=C(c1ccc(Cl)cc1)N1CCCCC(Sc2nnc(-c3ccc4c(c3)OCO4)o2)C1=O (stereo not drawn)	89.2*
CC1CC(C)CN(C(=O)CSc2nnc(-c3ccc(Cl)s3)o2)C1 (stereo not drawn)	5.1
CC(C)n1nc(C(=O)NCCc2ccc(S(N)(=O)=O)cc2)c2ccccc2c1=O	-7.1
O=[n+]1c2c(n([O-])c3cc(F)c(F)cc31)CCCC2	6.6
Fc1ccc(-n2[nH]nnc2=S)cc1N1CCCC1	4.9
CCCCSc1nc2c(c(=O)[nH]1)CCC2	16.0
Cc1cc(C)cc(-n2cc3c(=O)n(C)c(=O)n(C)c3c2)c1	-0.7
Cc1noc(C)c1COC(=O)c1cccnc1SCC(=O)Nc1ccc2c(c1)OCO2	-3.2
CC1(C)CNC(=O)c2sc(N3CCOCC3)nc2C1	-3.7
Cc1ccc(S(=O)(=O)N2CCN(C(=O)CN3CCN(C)CC3)C2)cc1	7.2
COc1cc(/C=N/O)ccc1OCc1ccc(C(=O)O)cc1	90.6*
O=C(O)c1ccc(COc2c(F)c(F)cc(F)c2F)cc1	-17.5
CCOC(=O)c1nnn(-c2nonc2N)c1COc1ccccc1	6.1
Cn1c(=O)c2c(nc(N3CCOCC3)n2CCCNC2=NCCC2)n(C)c1=O	1.7
O=S(=O)(NCCc1cn2ccccc2n1)c1cccs1	-18.5
FC(F)C(F)(F)C1=CC(c2cccs2)=NCCN1	9.9
CCc1nc(C)c(-c2ccccc2)c(=O)[nH]1	-10.3
COc1ccccc1NC(=O)c1cnc2n(c1=O)CCS2	-28.7
Nc1ccc(-c2nc3c(Cl)cc(N)cc3[nH]2)cc1	55.2*
Cc1cc(C(=O)Nc2sc3c(c2C#N)CCCC3)no1	-71.0
O=C(CNS(=O)(=O)c1ccc(Br)s1)Nc1ccc2c(c1)OCCO2	-27.3
COc1ccc(OC)c(NS(=O)(=O)c2ccc(N3CCCC3=O)cc2)c1	52.8*
SMILES	SF1 inhibitor
Cc1cc(C(=O)Nc2sc3c(c2C#N)CCC3)no1	-115.6
CCN(CC)S(=O)(=O)c1ccc(NC(=O)c2ccccn2)cc1	-55.0
c1ccc(-n2ncc3c(NCc4ccco4)ncnc32)cc1	-77.4
O=C(CCSc1ccccc1)N1CCOCC1	-52.5
O=C(CCCSc1nc2ccccc2[nH]1)NC1=NCCS1	11.8
O=C(Nc1ccc2c(c1)OCO2)c1cnn2cccnc12	-70.3
CCOC(=O)c1c(C)c(-c2ccccc2)n(CC(=O)N2CCN(C)CC2)c1C	-2.7
COc1ccc(OCc2ccc(C(=O)O)cc2)cc1	-63.7
COc1cc2nc(COc3ccc(C#N)cc3)n(CC#N)c(=O)c2cc1OC	9.5
CS(=O)(=O)c1nc(-c2ccccc2)cc(C(F)(F)F)n1	51.8*
O=C(O)c1cc2nc(-c3ccccc3)cc(C(F)(F)F)n2n1	7.2

Screening data: PubChem, The Scripps Research Institute Molecular Screening Center
